Calls of active or inactive are those of the source.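 How the source made its calls: active means falling FRET signal with an AC50 fitted within ten times the highest valid concentration tested for that sample (actives reach about 61 µM in these data); inactive means the rest, including compounds that raise the signal.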

A short description of the assay: compounds lowering YIC probe YFP/CFP ratio – biochemical, dry powder samples, FRET, counter-screen for RanGTP-importin-beta inhibitor project, dose response (AID 493094). Particulars: cell-free YIC FRET probe; series mostly up to 100 µM. Background: A counterscreen serves to expose hits that act by an unwanted route or on another target.
On to `O=C(O)Cn1cc(/C=C2\SC(=O)N(CC(=O)N3CCCCCC3)C2=O)c2ccccc21`, for which the half-maximal activity concentration (AC50) was 55.3 µM (active). For the molecule `COCCNC(=O)/C(C#N)=C/c1cn(CC(=O)NCc2ccco2)c2ccccc12`, the AC50 is 61.3 µM (active). Turning to `CC1(C)CC(=O)c2c(C(F)(F)F)nn(-c3ccc(C(N)=O)c(NC4CCC(OC(=O)CN)CC4)c3)c2C1` (stereo unspecified), the AC50 entry was “inactive”.

`Cc1cc(Nc2ccc(C(F)(F)F)cc2)n2ncnc2n1`: the AC50 entry was “inactive”.

For `CCN(CC)c1nc(N2CCCC2)nc2ccccc12`, the AC50 entry is “inactive”. The figure for `CC1=C(C(=O)OCC2CCCO2)C(c2ccccc2OC(C)C)C2C(=O)CC(c3ccco3)CC2=N1` (stereo unspecified) is 13.2 µM (active).

Turning to `CCNc1nc(N2CCCC2)nc2ccccc12`, the AC50 result was “inactive”. For the molecule `C[C@H](Nc1nc(Cl)nc2ccccc12)c1ccccc1`, the AC50 result was “inactive”. The entry for `c1ccc2c(N3CCOCC3)nc(N3CCOCC3)nc2c1` is “inactive”; for `c1ccc(CNc2nc(N3CCCC3)nc3ccccc23)cc1` it is “inactive”; for `Cc1ccc(S(=O)(=O)c2cc3c(=O)n4cccc(C)c4nc3n(C3CCCCC3)c2=N)cc1` it is 26 µM (active). The figure for `CC(C)SCC(=O)Nc1ncc2c(n1)-c1ccccc1CC2` is 6.37 µM (active); for `CCCN(CCC)c1nc(N2CCOCC2)nc2ccccc12` it is “inactive”; for `C=CCn1c(N)c(C(=O)OCCC)c2nc3ccccc3nc21` it is 36.9 µM (active). As to `Clc1nc(NCc2ccccc2)c2ccccc2n1`, the AC50 result is “inactive”. The entry for `O=c1[nH]c(N2CCCC2)nc2ccccc12` is “inactive”. Turning to `c1ccc2c(N3CCCC3)nc(N3CCCC3)nc2c1`, the AC50 entry is “inactive”. `Cc1cccc(-n2c(C)cc(/C=C3/C(=N)N4N=C(CC(C)C)SC4=NC3=O)c2C)c1`: the half-maximal activity concentration (AC50) is 25.4 µM (active). For the molecule `CCCN(CCC)c1nc(N2CCCC2)nc2cc(OC)c(OC)cc12`, the AC50 entry is “inactive”. Regarding `COc1cc2nc(N3CCCC3)nc(N3CCCC3)c2cc1OC`, the AC50 result is “inactive”. To `CC1(C)CC(=O)c2c(C(F)(F)F)nn(-c3ccc(C(N)=O)c(NC4CCC(O)CC4)c3)c2C1` (stereo unspecified) belongs “inactive”; to `CCCN(CCC)c1nc(NCc2ccccc2)nc2ccccc12`, “inactive”.

As for `CCCN(CCC)c1nc(N2CCNCC2)c2ccccc2n1`, the AC50 entry was “inactive”. The figure for `COc1ccc(-c2cc(C(F)(F)F)n3nc(N)nc3n2)cc1` is 54.5 µM (active). To `CCCN(CCC)c1nc(Cl)nc2ccccc12` belongs “inactive”. To `COc1ccc(CCNC(=O)c2cc3c(=O)n4cccc(C)c4nc3n(CCCN3CCOCC3)c2=N)cc1` belongs 4.28 µM (active); to `CC(Nc1nc(N2CCCC2)nc2ccccc12)c1ccccc1` (stereo unspecified), “inactive”. On to `CC1(C)CC(=O)c2c(C(F)(F)F)nn(-c3ccc(C(N)=O)c(OC4CCC(N)CC4)c3)c2C1` (stereo unspecified), for which the AC50 entry was “inactive”. On to `C[C@@H](Nc1nc(N2CCCC2)nc2ccccc12)c1ccccc1`, for which the AC50 entry is “inactive”. Regarding `C[C@H](Nc1nc(N2CCCC2)nc2ccccc12)c1ccccc1`, the AC50 result was “inactive”. To `C[C@@H](Nc1nc(Cl)nc2ccccc12)c1ccccc1` belongs “inactive”; to `CCCN(CCC)c1nc(N)c2ccccc2n1`, “inactive”.

`CCCN(CCC)c1nc(N2CCCC2)c2cc(OC)c(OC)cc2n1`: the AC50 entry is “inactive”. To `CC1(C)CCC(c2ccc(Cl)cc2)=C(CN2CCN(c3ccc(C(=O)NS(=O)(=O)c4ccc(N[C@H](CCN5CCOCC5)CSc5ccccc5)c(S(=O)(=O)C(F)(F)F)c4)cc3)CC2)C1` belongs “inactive”; to `CCCN(CCC)c1nc(N2CCCC2)nc2ccccc12`, “inactive”. The figure for `COc1cc(OC)cc(C(=O)NCCNc2nc3cc(C)cc(C)c3cc2C#N)c1` is 27 µM (active).

Usually AC50 stands for the midpoint of the concentration-response curve, whichever way the signal moves.

The values are drawn from PubChem BioAssay AID493094 (Broad Institute, 2011).
